About 79,000 compounds went through this panel and 15% of them were active in at least one assay; those are over-represented in the sample as a whole. Calls of active or inactive are those of the source. No stated cut-off is given here; in the data, active means growth inhibition above about 70%; inactive means the rest.
Assays:
[1] = NCI Yeast Anticancer Drug Screen. Data for the rad52 strain (AID 147);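 further: 0% = growth of vehicle-treated control cultures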; conditions: S. cerevisiae rad52 mutant growth inhibition, stronger effect = higher value
How it was run: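 Vehicle-treated cultures served as the reference for growth inhibition of compound-exposed yeast bearing a DNA repair mutation.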

[2] = NCI Yeast Anticancer Drug Screen. Data for the wt1 strain (AID 149);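 further: 0% = growth of vehicle-treated wt1 cultures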; conditions: S. cerevisiae wt1 strain (SPY 50644) growth inhibition, stronger effect = higher value
How it was run: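 Growth inhibition read against vehicle controls after compound exposure of the wt1 yeast strain.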

[3] = NCI Yeast Anticancer Drug Screen. Data for the rad50EPP+ strain (AID 151);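 further: 0% = growth of vehicle-treated control cultures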; conditions: S. cerevisiae rad50 mutant strain, stronger effect = higher value
How it was run: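 In this screen, rad50EPP+ yeast were exposed to compounds. Growth inhibition was scored against vehicle-treated controls.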

[4] = NCI Yeast Anticancer Drug Screen. Data for the mgt1 strain (AID 153); conditions: S. cerevisiae mgt1 mutant growth inhibition, stronger effect = higher value
How it was run: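 mgt1 strain exposed; growth vs vehicle control recorded as inhibition.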

[5] = NCI Yeast Anticancer Drug Screen. Data for the rad50 strain (AID 155);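 further: 0% = growth of vehicle-only cultures of the same strain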; conditions: S. cerevisiae rad50 strain growth inhibition, stronger effect = higher value
How it was run: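 Readout: growth inhibition relative to vehicle-treated cultures. Compound exposure was carried out in a genetically defined yeast strain deficient in DNA damage repair.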

[6] = NCI Yeast Anticancer Drug Screen. Data for the mec2-1 strain (AID 157); conditions: S. cerevisiae mec2-1 strain, stronger effect = higher value
How it was run: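 Vehicle-treated cultures served as reference for growth inhibition of compound-exposed mec2-1 yeast.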

[7] = NCI Yeast Anticancer Drug Screen. Data for the rad14 strain (AID 159);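 further: 0% = growth of vehicle-treated control cultures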; conditions: S. cerevisiae rad14 strain growth inhibition, stronger effect = higher value
How it was run: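 Growth inhibition vs vehicle controls; genetically altered yeast strain (DNA damage repair defect) treated with test compounds.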

[8] = NCI Yeast Anticancer Drug Screen. Data for the sgs1 mgt1 strain (AID 161);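 further: 0% = growth of cultures given vehicle only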; conditions: S. cerevisiae sgs1 mgt1 strain, stronger effect = higher value
How it was run: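 Inhibition of yeast growth, normalised to vehicle-treated controls, is reported for a strain bearing genetic alterations in DNA damage repair.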

[9] = NCI Yeast Anticancer Drug Screen. Data for the CLN2oe strain (AID 163);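 further: 0% = growth of vehicle-only control cultures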; conditions: S. cerevisiae CLN2oe strain, stronger effect = higher value
How it was run: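 Inhibition relative to vehicle-treated yeast is reported. Cells: strain with genetic alteration in cell-cycle control, grown with compound.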

[10] = NCI Yeast Anticancer Drug Screen. Data for the cln2 rad14 strain (AID 165);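 further: 0% = growth equal to vehicle treated cultures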; conditions: S. cerevisiae cln2 rad14 strain, stronger effect = higher value
How it was run: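 Each compound was tested on cln2 rad14 yeast. Inhibition of growth was calculated against vehicle-exposed controls.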

[11] = NCI Yeast Anticancer Drug Screen. Data for the bub3 strain (AID 167); conditions: S. cerevisiae bub3 mutant strain, stronger effect = higher value
How it was run: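 Readout: yeast growth inhibition, expressed relative to vehicle-only wells. The test organism is a mutant strain from a panel with lesions in DNA repair or checkpoint genes.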

[12] = NCI Yeast Anticancer Drug Screen. Data for the wt2 strain (AID 169);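 further: 0% = growth of vehicle-treated yeast cultures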; conditions: S. cerevisiae wt2 strain growth inhibition, stronger effect = higher value
How it was run: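 Inhibition of yeast growth was determined after compound treatment, normalised to controls receiving only vehicle.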

[13] = NCI Yeast Anticancer Drug Screen. Data for the mlh1 strain (AID 171);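 further: 0% = growth of vehicle-treated control cultures of the same strain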; conditions: S. cerevisiae mlh1 strain growth inhibition, stronger effect = higher value
How it was run: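 Vehicle-normalised growth inhibition of a repair- or checkpoint-altered yeast strain following compound treatment.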

[14] = NCI Yeast Anticancer Drug Screen. Data for the sgs1 strain (AID 173);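 further: 0% = growth of vehicle-only control cultures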; conditions: S. cerevisiae sgs1 mutant, stronger effect = higher value
How it was run: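 Screen format: yeast with repair or checkpoint alterations, compound exposure, growth read relative to vehicle.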

[15] = NCI Yeast Anticancer Drug Screen. Data for the mlh1 rad18 strain (AID 175); conditions: S. cerevisiae mlh1 rad18 strain growth inhibition, stronger effect = higher value
How it was run: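 Vehicle-treated cultures served as the reference for growth inhibition in a yeast strain carrying DNA damage repair alterations exposed to each compound.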

[16] = NCI Yeast Anticancer Drug Screen. Data for the rad18 strain (AID 177); conditions: S. cerevisiae rad18 mutant growth inhibition, stronger effect = higher value
How it was run: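 Test articles were incubated with altered yeast defective in DNA damage repair. Results are given as inhibition of growth versus vehicle.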

[17] = at 5.0 µM (retest, dose inferred, filed as 0.5)
[18] = at 50.0 µM (retest, dose inferred, filed as 5.0)

Measured: growth inhibition

O=c1c2ccccc2nc(-c2cccc([N+](=O)[O-])c2)n1O
inactive: [1]; at 1.2 µM 17% | [1]; at 3.7 µM 45% | [2]; at 1.2 µM 12% | [2]; at 3.7 µM 21% | [2]; at 11.0 µM 60% | [3]; at 1.2 µM -9% | [3]; at 3.7 µM -5% | [3]; at 11.0 µM 13% | [3]; at 33.0 µM 35% | [3]; at 100.0 µM 65% | [4]; at 1.2 µM 13% | [4]; at 3.7 µM 21% | [4]; at 11.0 µM 52% | [5]; at 1.2 µM 14% | [5]; at 3.7 µM 31% | [5]; [17] 12% | [6]; at 1.2 µM 14% | [6]; at 3.7 µM 19% | [6]; [17] 7% | [6]; at 11.0 µM 37% | [6]; at 33.0 µM 58% | [6]; at 100.0 µM 68% | [7]; at 1.2 µM 36% | [8]; [17] 26% | [9]; at 1.2 µM 6% | [9]; at 3.7 µM 15% | [9]; at 11.0 µM 33% | [9]; at 33.0 µM 46% | [9]; at 100.0 µM 51% | [10]; [17] -20% | [11]; at 1.2 µM -4% | [11]; at 3.7 µM 5% | [11]; at 11.0 µM 43% | [11]; at 33.0 µM 59% | [12]; at 1.2 µM 25% | [12]; at 3.7 µM 49% | [13]; at 1.2 µM 16% | [13]; at 3.7 µM 29% | [14]; at 1.2 µM 37% | [15]; [17] 21% | [16]; at 1.2 µM 37% | [16]; at 3.7 µM 64%
active: [1]; at 11.0 µM 83% | [1]; at 33.0 µM 91% | [1]; at 100.0 µM 91% | [2]; at 33.0 µM 84% | [2]; at 100.0 µM 90% | [4]; at 33.0 µM 85% | [4]; at 100.0 µM 90% | [5]; at 11.0 µM 76% | [5]; at 33.0 µM 89% | [5]; [18] 97% | [5]; at 50.0 µM 97.8% | [5]; at 100.0 µM 91% | [6]; [18] 95% | [6]; at 50.0 µM 97.7% | [7]; at 3.7 µM 73% | [7]; at 11.0 µM 93% | [7]; at 33.0 µM 97% | [7]; at 100.0 µM 97% | [8]; [18] 97% | [8]; at 50.0 µM 98% | [10]; [18] 76% | [10]; at 50.0 µM 87.2% | [11]; [17] 71% | [11]; [18] 96% | [11]; at 50.0 µM 84.8% | [11]; at 100.0 µM 70% | [12]; at 11.0 µM 87% | [12]; at 33.0 µM 94% | [12]; at 100.0 µM 95% | [13]; at 11.0 µM 71% | [13]; at 33.0 µM 78% | [13]; at 100.0 µM 90% | [14]; at 3.7 µM 72% | [14]; at 11.0 µM 91% | [14]; at 33.0 µM 94% | [14]; at 100.0 µM 95% | [15]; [18] 98% | [15]; at 50.0 µM 98.1% | [16]; at 11.0 µM 88% | [16]; at 33.0 µM 92% | [16]; at 100.0 µM 92%

O=C1C(CCSc2ccccc2)C(=O)N(c2ccccc2)C1c1ccccc1 (stereo not drawn)
active: [1]; at 33.0 µM 96% | [1]; at 100.0 µM 89% | [2]; at 33.0 µM 96% | [2]; at 100.0 µM 88% | [4]; at 33.0 µM 97% | [4]; at 100.0 µM 89% | [5]; at 33.0 µM 96% | [5]; [18] 85% | [5]; at 50.0 µM 90.9% | [5]; at 100.0 µM 89%
inactive: [1]; at 1.2 µM 23% | [1]; at 3.7 µM 24% | [1]; at 11.0 µM 49% | [2]; at 1.2 µM -32% | [2]; at 3.7 µM -14% | [2]; at 11.0 µM 17% | [3]; at 1.2 µM -4% | [3]; at 3.7 µM -12% | [3]; at 11.0 µM -15% | [3]; at 33.0 µM 0% | [3]; at 100.0 µM -11% | [4]; at 1.2 µM 8% | [4]; at 3.7 µM -18% | [4]; at 11.0 µM 8% | [5]; at 1.2 µM 12% | [5]; at 3.7 µM 17% | [5]; [17] 28% | [5]; at 11.0 µM 35% | [6]; at 1.2 µM 11% | [6]; at 3.7 µM 13%

From PubChem BioAssay (NCI)
